# What was measured:
# Assay in all cases: DAPPL (digital affinity profiling via proximity ligation, sequencing); 10 mM Tris-HCl pH 7.5, 50 mM NaCl, 1 mM DTT, 4% glycerol, room temperature, 30 min; GST-TFs on glutathione beads, 16-mer random dsDNA library, 0.1% formaldehyde crosslink after washing; high values mean tight binding
# Conditions in all cases: protein: recombinant; tags: N-terminal GST; dsDNA, one strand shown
# [1] = target: T1, ERF (Homo sapiens, UniProt P50548 1-548)
# T1 sequence: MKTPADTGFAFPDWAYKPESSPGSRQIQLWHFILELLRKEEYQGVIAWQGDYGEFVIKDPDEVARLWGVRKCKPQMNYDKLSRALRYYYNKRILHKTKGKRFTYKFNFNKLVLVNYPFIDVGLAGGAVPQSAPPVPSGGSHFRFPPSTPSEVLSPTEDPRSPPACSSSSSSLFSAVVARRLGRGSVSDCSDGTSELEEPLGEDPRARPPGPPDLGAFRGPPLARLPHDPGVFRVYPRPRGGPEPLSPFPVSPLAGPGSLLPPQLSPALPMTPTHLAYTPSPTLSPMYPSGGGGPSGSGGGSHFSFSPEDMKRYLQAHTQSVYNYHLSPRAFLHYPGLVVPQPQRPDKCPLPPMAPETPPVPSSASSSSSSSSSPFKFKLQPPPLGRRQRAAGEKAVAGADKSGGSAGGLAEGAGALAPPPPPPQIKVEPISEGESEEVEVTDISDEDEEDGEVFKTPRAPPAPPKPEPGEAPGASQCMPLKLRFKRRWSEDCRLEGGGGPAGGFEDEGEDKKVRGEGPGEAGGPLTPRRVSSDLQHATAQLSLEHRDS
# In short: (§1)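 The binding signal reported is, for every hexamer, its read frequency for a factor over its read frequency for the tag-only sample. Reads came from pools of yeast-expressed, GST-fused human transcription factors on glutathione beads, barcoded with DNA and mixed with that sample, which were incubated with 200 nmole of a random double-stranded 16-mer DNA library in Tris/NaCl/DTT/glycerol buffer at room temperature for 30 min. After washing, the pools were crosslinked with 0.1% formaldehyde, proximity-ligated with BsaI/T4 ligase for 1 h at 37 °C, PCR-amplified and sequenced on an Illumina NextSeq500.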
# [2] = target: T2, ETV3L (Homo sapiens, UniProt Q6ZN32 1-361)
# T2 sequence: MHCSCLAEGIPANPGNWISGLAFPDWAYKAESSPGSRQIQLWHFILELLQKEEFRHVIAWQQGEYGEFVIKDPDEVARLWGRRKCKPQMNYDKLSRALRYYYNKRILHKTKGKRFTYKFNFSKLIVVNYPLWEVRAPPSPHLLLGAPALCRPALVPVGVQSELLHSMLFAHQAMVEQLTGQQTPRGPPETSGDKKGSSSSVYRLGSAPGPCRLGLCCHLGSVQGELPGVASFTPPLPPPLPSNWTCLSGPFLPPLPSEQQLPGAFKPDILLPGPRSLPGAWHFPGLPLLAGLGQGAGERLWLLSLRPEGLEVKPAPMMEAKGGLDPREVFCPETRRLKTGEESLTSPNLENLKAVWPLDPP
# In short: as §1
# [3] = target: T3, ETS2 (Homo sapiens, UniProt P15036 1-469)
# T3 sequence: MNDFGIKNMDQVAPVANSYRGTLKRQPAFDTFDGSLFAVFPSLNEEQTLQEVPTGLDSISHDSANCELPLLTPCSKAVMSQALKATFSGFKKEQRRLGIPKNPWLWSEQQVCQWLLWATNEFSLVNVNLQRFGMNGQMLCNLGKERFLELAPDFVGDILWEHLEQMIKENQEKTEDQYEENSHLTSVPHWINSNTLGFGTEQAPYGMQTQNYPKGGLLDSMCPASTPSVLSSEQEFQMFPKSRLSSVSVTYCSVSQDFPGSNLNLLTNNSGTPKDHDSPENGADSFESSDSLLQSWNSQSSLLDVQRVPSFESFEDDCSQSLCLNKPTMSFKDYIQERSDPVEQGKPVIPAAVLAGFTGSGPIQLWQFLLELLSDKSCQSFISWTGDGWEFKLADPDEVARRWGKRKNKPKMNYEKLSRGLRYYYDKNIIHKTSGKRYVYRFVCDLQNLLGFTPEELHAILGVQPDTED
# In short: as §1
# [4] = target: T4, SPDEF (Homo sapiens, UniProt O95238 1-335)
# T4 sequence: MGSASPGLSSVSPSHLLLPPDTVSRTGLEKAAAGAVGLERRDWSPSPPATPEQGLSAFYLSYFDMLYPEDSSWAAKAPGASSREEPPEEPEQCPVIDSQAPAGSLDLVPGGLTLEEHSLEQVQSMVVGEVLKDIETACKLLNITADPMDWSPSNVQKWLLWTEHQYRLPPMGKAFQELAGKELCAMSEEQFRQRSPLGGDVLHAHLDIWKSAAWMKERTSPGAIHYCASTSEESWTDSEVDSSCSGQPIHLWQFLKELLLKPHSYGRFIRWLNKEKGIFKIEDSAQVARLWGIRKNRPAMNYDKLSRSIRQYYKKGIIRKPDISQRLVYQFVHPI
# In short: as §1
# [5] = target: T5, ETV7 (Homo sapiens, UniProt Q9Y603 1-341)
# T5 sequence: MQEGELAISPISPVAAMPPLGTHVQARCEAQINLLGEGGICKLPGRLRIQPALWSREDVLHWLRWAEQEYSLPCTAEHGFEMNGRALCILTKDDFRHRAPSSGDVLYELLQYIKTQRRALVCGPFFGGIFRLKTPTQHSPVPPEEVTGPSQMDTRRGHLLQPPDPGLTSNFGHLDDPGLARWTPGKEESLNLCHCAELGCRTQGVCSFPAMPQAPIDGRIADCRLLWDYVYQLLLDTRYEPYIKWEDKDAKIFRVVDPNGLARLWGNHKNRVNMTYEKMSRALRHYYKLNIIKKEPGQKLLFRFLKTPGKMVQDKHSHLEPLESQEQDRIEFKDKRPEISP
# In short: as §1
# [6] = target: T6, ELF5 (Homo sapiens, UniProt Q9UKW6-2 1-255)
# T6 sequence: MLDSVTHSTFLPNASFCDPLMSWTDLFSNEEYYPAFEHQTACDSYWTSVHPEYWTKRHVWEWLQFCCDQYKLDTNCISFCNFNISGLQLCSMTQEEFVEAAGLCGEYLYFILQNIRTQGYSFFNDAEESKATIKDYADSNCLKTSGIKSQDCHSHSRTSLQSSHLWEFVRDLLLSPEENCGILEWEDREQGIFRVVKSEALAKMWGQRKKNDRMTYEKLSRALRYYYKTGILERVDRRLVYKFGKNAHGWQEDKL
# In short: as §1
# [7] = target: T7, ETV3 (Homo sapiens, UniProt P41162-2 1-143)
# T7 sequence: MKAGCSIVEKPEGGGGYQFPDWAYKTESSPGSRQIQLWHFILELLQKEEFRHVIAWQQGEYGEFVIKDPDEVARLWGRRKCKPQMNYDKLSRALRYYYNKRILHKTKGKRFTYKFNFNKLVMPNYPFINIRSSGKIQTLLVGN
# In short: as §1
# [8] = target: ETV6 (Homo sapiens, UniProt P41212 1-452)
# In short: as §1
# Chain of ETV6 (P41212 whole entry): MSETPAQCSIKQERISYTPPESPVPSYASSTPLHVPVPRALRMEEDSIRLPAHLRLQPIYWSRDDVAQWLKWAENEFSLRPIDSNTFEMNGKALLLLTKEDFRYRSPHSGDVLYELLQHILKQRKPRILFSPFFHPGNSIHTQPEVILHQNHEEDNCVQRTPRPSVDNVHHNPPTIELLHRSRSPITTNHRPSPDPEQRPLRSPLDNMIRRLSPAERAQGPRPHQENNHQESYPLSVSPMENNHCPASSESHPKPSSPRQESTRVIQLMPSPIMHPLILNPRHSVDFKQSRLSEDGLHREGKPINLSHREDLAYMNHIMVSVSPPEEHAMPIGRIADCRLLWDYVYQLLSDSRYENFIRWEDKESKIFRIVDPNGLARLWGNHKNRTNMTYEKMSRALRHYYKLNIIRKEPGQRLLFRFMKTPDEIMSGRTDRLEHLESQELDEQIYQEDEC
Sequence,binding signal [1],binding signal [2],binding signal [3],binding signal [4],binding signal [5],binding signal [6],binding signal [7],binding signal [8]
TACGCG,"1.13 fold enrichment (6-mer frequency, TF over GST control)","1.13 fold enrichment (6-mer frequency, TF over GST control)","1.14 fold enrichment (6-mer frequency, TF over GST control)","1.23 fold enrichment (6-mer frequency, TF over GST control)","1.02 fold enrichment (6-mer frequency, TF over GST control)","1.09 fold enrichment (6-mer frequency, TF over GST control)","1.16 fold enrichment (6-mer frequency, TF over GST control)","1.15 fold enrichment (6-mer frequency, TF over GST control)"
ATGCAA,"1.23 fold enrichment (6-mer frequency, TF over GST control)","1.26 fold enrichment (6-mer frequency, TF over GST control)","1.26 fold enrichment (6-mer frequency, TF over GST control)","1.3 fold enrichment (6-mer frequency, TF over GST control)","1.19 fold enrichment (6-mer frequency, TF over GST control)","1.26 fold enrichment (6-mer frequency, TF over GST control)","1.17 fold enrichment (6-mer frequency, TF over GST control)","1.24 fold enrichment (6-mer frequency, TF over GST control)"
AGTATT,"1.3 fold enrichment (6-mer frequency, TF over GST control)","1.22 fold enrichment (6-mer frequency, TF over GST control)","1.17 fold enrichment (6-mer frequency, TF over GST control)","1.05 fold enrichment (6-mer frequency, TF over GST control)","1.3 fold enrichment (6-mer frequency, TF over GST control)","1.27 fold enrichment (6-mer frequency, TF over GST control)","1.19 fold enrichment (6-mer frequency, TF over GST control)","1.32 fold enrichment (6-mer frequency, TF over GST control)"
TTCGCC,"1.14 fold enrichment (6-mer frequency, TF over GST control)","1.27 fold enrichment (6-mer frequency, TF over GST control)","1.12 fold enrichment (6-mer frequency, TF over GST control)","1.1 fold enrichment (6-mer frequency, TF over GST control)","1.18 fold enrichment (6-mer frequency, TF over GST control)","1.04 fold enrichment (6-mer frequency, TF over GST control)","1.08 fold enrichment (6-mer frequency, TF over GST control)","1.16 fold enrichment (6-mer frequency, TF over GST control)"
TTAACT,"1.23 fold enrichment (6-mer frequency, TF over GST control)","1.19 fold enrichment (6-mer frequency, TF over GST control)","1.25 fold enrichment (6-mer frequency, TF over GST control)","1.18 fold enrichment (6-mer frequency, TF over GST control)","1.16 fold enrichment (6-mer frequency, TF over GST control)","1.17 fold enrichment (6-mer frequency, TF over GST control)","1.22 fold enrichment (6-mer frequency, TF over GST control)","1.17 fold enrichment (6-mer frequency, TF over GST control)"
CTTATG,"1.52 fold enrichment (6-mer frequency, TF over GST control)","1.35 fold enrichment (6-mer frequency, TF over GST control)","1.43 fold enrichment (6-mer frequency, TF over GST control)","1.53 fold enrichment (6-mer frequency, TF over GST control)","1.47 fold enrichment (6-mer frequency, TF over GST control)","1.42 fold enrichment (6-mer frequency, TF over GST control)","1.64 fold enrichment (6-mer frequency, TF over GST control)","1.4 fold enrichment (6-mer frequency, TF over GST control)"
